Reference: ChEMBL document CHEMBL1961873, “Compounds: GSK PKIS; Assays: Nanosyn kinase panel” (2012)

Legend:
[1] = biological target: 5'-AMP-activated protein kinase catalytic subunit alpha-2 (Homo sapiens) (UniProt P54646); settings: at 1 µM
[2] = biological target: T1, NUAK family SNF1-like kinase 1 (Homo sapiens) (UniProt O60285); settings: at 0.1 µM
T1 sequence (whole entry): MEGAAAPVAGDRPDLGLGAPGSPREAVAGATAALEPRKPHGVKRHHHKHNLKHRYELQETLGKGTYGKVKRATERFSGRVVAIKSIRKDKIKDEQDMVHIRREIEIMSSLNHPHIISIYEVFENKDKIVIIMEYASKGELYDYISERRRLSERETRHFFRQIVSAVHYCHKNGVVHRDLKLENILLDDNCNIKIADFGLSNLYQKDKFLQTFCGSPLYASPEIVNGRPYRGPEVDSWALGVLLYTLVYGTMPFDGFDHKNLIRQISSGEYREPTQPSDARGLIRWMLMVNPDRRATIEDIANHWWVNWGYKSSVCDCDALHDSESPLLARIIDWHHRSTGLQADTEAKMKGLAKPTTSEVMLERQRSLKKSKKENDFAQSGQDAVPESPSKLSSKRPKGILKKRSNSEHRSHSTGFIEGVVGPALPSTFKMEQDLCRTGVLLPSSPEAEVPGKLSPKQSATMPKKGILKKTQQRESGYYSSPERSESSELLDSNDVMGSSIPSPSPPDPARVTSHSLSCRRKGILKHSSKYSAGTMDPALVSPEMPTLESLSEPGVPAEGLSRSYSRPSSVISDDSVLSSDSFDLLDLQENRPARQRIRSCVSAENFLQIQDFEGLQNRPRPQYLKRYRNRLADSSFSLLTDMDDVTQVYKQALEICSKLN

[3] = biological target: T1, NUAK family SNF1-like kinase 1 (Homo sapiens); settings: at 1 µM
[4] = biological target: T2, Serine/threonine-protein kinase BRSK1 (Homo sapiens) (UniProt Q8TDC3); settings: at 0.1 µM
T2 sequence (whole entry): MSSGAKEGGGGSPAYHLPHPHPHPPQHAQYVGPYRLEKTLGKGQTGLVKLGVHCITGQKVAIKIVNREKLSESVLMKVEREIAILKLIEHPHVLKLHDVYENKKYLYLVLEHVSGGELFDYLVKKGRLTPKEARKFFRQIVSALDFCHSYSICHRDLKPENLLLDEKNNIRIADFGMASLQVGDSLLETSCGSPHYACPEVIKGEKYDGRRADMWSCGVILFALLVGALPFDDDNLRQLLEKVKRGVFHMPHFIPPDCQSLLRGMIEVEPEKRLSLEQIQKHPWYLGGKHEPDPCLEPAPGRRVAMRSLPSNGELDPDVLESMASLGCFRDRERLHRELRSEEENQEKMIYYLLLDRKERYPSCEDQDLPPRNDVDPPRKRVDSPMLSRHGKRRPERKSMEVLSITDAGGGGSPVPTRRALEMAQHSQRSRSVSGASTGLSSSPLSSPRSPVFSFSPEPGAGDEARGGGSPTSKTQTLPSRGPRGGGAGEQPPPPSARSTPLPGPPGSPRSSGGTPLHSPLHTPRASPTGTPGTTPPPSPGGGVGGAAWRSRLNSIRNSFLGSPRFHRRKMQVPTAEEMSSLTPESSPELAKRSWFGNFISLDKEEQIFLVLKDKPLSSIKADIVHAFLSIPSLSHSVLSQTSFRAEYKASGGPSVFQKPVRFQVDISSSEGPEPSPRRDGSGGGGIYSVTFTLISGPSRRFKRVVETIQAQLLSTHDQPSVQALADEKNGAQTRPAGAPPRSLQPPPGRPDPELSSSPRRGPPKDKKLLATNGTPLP

[5] = biological target: T2, Serine/threonine-protein kinase BRSK1 (Homo sapiens); settings: at 1 µM
[6] = biological target: T3, Serine/threonine-protein kinase BRSK2 (Homo sapiens) (UniProt Q8IWQ3); settings: at 0.1 µM
T3 sequence (whole entry): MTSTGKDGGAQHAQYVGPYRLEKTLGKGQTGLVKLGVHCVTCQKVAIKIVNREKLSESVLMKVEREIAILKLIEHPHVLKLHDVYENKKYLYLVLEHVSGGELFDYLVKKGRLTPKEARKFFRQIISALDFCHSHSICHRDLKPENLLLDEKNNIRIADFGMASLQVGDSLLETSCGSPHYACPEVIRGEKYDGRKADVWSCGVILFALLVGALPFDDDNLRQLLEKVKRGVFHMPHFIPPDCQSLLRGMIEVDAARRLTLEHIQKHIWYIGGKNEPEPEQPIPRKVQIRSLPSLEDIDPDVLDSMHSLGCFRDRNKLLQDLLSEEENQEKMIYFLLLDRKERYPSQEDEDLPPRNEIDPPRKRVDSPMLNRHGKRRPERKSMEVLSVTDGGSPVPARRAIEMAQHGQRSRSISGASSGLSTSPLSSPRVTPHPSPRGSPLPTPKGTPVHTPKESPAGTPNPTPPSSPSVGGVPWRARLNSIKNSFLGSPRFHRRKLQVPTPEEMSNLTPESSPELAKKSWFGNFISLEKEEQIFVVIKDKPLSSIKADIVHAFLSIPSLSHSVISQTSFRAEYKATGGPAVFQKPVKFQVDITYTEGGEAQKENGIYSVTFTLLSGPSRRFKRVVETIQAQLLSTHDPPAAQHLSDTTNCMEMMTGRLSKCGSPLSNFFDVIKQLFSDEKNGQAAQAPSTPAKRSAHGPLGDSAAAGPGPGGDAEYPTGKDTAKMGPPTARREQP

[7] = biological target: T3, Serine/threonine-protein kinase BRSK2 (Homo sapiens); settings: at 1 µM
[8] = biological target: Calcium/calmodulin-dependent protein kinase type 1D (Homo sapiens) (UniProt Q8IU85); settings: at 0.1 µM
Calcium/calmodulin-dependent protein kinase type 1D (Homo sapiens), sequence (Q8IU85 whole entry, looked up): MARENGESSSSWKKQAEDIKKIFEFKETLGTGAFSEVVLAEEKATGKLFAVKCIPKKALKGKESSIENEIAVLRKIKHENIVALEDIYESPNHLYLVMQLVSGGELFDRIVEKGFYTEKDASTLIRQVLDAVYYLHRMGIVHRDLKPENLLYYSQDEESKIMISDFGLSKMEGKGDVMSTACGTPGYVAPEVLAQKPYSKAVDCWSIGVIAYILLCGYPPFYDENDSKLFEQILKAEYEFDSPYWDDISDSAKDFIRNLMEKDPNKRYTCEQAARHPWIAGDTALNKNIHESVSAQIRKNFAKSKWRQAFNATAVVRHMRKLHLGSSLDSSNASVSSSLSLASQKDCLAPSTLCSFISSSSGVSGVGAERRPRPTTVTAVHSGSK

[9] = biological target: Calcium/calmodulin-dependent protein kinase type 1D (Homo sapiens) (UniProt Q8IU85); settings: at 1 µM
[10] = biological target: Calcium/calmodulin-dependent protein kinase type II subunit alpha (Homo sapiens) (UniProt Q9UQM7); settings: at 0.1 µM
Calcium/calmodulin-dependent protein kinase type II subunit alpha (Homo sapiens), sequence (Q9UQM7 whole entry): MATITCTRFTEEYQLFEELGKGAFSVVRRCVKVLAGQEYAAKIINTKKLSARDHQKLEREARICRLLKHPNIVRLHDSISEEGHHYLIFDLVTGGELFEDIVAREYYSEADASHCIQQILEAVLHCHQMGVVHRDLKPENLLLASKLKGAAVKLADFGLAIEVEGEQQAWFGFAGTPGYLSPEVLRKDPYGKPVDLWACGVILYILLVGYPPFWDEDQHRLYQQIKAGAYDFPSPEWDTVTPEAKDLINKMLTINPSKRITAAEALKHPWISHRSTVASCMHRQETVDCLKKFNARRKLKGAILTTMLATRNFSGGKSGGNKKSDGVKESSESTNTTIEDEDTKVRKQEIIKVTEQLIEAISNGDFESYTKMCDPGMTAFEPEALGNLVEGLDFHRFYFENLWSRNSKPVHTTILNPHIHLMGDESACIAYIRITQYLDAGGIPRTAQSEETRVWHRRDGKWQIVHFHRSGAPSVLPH

[11] = biological target: Calcium/calmodulin-dependent protein kinase type II subunit alpha (Homo sapiens) (UniProt Q9UQM7); settings: at 1 µM
[12] = biological target: Calcium/calmodulin-dependent protein kinase type II subunit delta (Homo sapiens) (UniProt Q13557); settings: at 0.1 µM
Calcium/calmodulin-dependent protein kinase type II subunit delta (Homo sapiens), sequence (Q13557 whole entry): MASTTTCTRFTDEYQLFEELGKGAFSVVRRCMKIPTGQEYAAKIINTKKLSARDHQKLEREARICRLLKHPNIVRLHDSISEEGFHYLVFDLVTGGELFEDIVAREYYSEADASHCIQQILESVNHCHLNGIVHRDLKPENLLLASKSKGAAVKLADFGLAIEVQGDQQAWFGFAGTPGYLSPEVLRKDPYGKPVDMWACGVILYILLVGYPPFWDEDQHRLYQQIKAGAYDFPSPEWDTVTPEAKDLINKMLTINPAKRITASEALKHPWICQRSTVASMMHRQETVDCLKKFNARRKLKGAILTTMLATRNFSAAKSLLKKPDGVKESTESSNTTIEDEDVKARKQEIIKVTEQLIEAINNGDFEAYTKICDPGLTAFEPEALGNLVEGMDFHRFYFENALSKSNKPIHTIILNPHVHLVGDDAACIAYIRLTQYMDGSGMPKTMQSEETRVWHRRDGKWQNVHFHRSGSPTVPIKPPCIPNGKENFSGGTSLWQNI

[13] = biological target: Calcium/calmodulin-dependent protein kinase type II subunit delta (Homo sapiens) (UniProt Q13557); settings: at 1 µM
[14] = biological target: T4, Calcium/calmodulin-dependent protein kinase type IV (Homo sapiens) (UniProt Q16566); settings: at 0.1 µM
T4 sequence (whole entry): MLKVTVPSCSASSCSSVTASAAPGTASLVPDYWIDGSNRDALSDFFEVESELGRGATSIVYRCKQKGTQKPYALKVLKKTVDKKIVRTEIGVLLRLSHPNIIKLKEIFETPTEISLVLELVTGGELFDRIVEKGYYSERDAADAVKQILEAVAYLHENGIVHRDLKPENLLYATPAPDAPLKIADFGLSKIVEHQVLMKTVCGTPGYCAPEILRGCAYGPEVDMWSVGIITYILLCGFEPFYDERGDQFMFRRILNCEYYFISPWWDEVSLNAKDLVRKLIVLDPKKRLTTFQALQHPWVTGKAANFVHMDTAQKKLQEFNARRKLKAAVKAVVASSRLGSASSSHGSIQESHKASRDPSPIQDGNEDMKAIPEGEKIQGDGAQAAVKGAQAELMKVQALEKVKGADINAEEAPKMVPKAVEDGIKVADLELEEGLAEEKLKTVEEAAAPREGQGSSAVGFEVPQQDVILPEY

[15] = biological target: T4, Calcium/calmodulin-dependent protein kinase type IV (Homo sapiens); settings: at 1 µM
[16] = biological target: T5, Serine/threonine-protein kinase Chk1 (Homo sapiens) (UniProt O14757); settings: at 0.1 µM
T5 sequence (whole entry): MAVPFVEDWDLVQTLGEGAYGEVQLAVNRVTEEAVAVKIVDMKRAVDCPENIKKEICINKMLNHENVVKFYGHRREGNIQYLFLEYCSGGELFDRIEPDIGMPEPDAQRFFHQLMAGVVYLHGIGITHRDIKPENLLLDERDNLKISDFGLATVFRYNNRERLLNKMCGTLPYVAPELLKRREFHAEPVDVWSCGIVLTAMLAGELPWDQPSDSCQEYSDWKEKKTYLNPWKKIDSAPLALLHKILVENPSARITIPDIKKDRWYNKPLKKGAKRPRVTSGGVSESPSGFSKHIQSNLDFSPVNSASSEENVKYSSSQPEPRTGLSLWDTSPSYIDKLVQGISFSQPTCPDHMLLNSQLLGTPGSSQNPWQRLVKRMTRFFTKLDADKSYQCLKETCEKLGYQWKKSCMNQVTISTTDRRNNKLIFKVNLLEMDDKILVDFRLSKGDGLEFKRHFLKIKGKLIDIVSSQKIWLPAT

[17] = biological target: T5, Serine/threonine-protein kinase Chk1 (Homo sapiens); settings: at 1 µM
[18] = biological target: Serine/threonine-protein kinase Chk2 (Homo sapiens) (UniProt O96017); settings: at 0.1 µM
Serine/threonine-protein kinase Chk2 (Homo sapiens), sequence (O96017 whole entry): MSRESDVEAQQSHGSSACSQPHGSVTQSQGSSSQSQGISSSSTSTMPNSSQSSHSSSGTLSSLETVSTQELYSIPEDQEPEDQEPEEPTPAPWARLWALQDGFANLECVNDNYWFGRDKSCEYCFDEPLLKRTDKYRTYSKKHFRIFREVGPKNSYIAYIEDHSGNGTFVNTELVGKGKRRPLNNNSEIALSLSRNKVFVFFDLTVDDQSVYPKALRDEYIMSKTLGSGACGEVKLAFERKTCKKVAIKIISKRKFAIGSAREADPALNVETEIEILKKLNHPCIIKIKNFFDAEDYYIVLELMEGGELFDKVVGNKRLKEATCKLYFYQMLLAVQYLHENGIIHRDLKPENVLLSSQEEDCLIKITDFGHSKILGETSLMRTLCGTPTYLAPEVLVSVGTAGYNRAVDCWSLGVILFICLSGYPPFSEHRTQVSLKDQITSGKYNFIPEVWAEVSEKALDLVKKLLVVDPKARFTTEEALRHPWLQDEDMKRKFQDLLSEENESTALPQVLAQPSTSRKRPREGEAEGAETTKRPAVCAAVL

[19] = biological target: Serine/threonine-protein kinase Chk2 (Homo sapiens) (UniProt O96017); settings: at 1 µM
[20] = biological target: Death-associated protein kinase 1 (Homo sapiens) (UniProt P53355); settings: at 0.1 µM;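 also: reported figure is the mean inhibition of DAPK1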
Death-associated protein kinase 1 (Homo sapiens), sequence (P53355 whole entry, looked up): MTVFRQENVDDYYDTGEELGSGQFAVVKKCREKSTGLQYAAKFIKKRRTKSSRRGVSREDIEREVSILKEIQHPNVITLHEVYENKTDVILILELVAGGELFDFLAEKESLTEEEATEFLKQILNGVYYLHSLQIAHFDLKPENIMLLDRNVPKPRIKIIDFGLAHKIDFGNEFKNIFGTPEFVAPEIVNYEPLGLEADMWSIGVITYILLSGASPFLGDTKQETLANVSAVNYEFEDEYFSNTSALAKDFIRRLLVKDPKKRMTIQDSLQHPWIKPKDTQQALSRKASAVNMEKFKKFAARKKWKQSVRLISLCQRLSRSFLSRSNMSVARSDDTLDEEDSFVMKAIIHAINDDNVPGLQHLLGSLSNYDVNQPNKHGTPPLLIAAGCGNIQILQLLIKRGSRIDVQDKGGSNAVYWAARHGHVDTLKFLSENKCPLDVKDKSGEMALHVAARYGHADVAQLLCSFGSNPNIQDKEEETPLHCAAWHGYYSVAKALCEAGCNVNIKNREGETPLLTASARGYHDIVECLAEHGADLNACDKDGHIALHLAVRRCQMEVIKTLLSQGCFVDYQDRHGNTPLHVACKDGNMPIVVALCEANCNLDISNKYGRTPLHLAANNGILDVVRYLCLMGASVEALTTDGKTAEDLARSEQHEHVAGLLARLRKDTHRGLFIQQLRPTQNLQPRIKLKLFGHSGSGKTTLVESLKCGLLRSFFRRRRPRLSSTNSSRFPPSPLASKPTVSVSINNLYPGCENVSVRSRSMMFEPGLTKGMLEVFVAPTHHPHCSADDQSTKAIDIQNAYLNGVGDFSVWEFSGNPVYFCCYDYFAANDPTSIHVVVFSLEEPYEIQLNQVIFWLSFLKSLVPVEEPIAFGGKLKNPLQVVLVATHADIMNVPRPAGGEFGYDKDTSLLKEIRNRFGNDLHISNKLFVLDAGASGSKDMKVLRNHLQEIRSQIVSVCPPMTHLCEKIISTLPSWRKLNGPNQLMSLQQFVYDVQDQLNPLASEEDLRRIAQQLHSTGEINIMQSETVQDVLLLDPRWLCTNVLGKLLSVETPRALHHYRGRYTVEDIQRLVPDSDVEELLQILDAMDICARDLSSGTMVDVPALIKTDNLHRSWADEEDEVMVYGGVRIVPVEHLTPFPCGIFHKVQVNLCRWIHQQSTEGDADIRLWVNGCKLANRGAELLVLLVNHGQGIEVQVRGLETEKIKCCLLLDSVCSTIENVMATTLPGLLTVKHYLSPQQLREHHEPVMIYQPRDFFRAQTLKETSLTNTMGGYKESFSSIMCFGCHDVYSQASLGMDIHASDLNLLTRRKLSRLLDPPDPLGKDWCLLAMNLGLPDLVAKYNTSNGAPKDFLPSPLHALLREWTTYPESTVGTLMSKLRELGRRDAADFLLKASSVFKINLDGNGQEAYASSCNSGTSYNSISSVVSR

5'-AMP-activated protein kinase catalytic subunit alpha-2 (Homo sapiens), sequence (P54646 whole entry, looked up): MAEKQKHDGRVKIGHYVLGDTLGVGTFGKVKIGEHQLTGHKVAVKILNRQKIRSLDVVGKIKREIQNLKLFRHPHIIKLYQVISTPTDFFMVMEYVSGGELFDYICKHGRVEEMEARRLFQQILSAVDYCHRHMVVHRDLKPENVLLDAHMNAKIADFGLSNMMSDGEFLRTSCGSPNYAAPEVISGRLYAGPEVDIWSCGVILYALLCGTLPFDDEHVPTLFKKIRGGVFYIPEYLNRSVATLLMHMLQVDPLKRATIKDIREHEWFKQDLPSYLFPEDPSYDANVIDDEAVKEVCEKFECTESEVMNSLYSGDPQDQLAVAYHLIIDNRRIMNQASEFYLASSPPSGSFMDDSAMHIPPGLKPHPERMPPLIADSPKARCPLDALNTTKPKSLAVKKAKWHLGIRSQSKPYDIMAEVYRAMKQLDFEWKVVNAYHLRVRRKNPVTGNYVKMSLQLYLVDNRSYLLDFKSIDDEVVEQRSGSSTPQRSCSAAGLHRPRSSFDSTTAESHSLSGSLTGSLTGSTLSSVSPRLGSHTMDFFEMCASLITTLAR

SMILES | inhibition [1] [%] | inhibition [2] [%] | inhibition [3] [%] | inhibition [4] [%] | inhibition [5] [%] | inhibition [6] [%] | inhibition [7] [%] | inhibition [8] [%] | inhibition [9] [%] | inhibition [10] [%] | inhibition [11] [%] | inhibition [12] [%] | inhibition [13] [%] | inhibition [14] [%] | inhibition [15] [%] | inhibition [16] [%] | inhibition [17] [%] | inhibition [18] [%] | inhibition [19] [%] | inhibition [20] [%]
C[C@@H](Oc1cc(-n2cnc3ccc(OCC4CCN(C)CC4)cc32)sc1C(N)=O)c1ccccc1Cl | 13.7 | 30.2 | 71.9 | 28.5 | 60 | 38.5 | 72.8 | 1.56 | 5.96 | 6.36 | 12.8 | 9.02 | 38.1 | 0.69 | 3.44 | 7.19 | 10.4 | 2.55 | 6.43 | 7.7
NCc1ccc(-n2c(-c3nonc3N)nc3cnccc32)cc1 | 8.19 | 4.91 | 7.23 | 4.76 | 6.27 | 4.11 | 8.49 | 2.03 | 4.78 | 4.91 | 7.05 | 6.42 | 15.2 | -0.16 | 4.15 | 8.32 | 12.3 | 2.9 | 6.29 | 7.02
CS(=O)(=O)CCNCc1cc(-c2cc3c(Nc4ccc(OCc5cccc(F)c5)c(Cl)c4)ncnc3s2)cs1 | 3.11 | -0.49 | 3.79 | 1.37 | -0.77 | 0.67 | 4.02 | 0.48 | 2.27 | 3.07 | 3.15 | 4.55 | 7.4 | -2.05 | 2.64 | 1.14 | 4.23 | 4.96 | 11.2 | 2.74
COc1ccc2ncn(-c3cc(O[C@H](C)c4ccccc4Cl)c(C(N)=O)s3)c2c1 | 1.17 | 0.64 | 15.7 | 2.58 | 17.8 | 6.22 | 28.1 | -1.85 | -1.6 | 1.3 | -1.4 | 2.08 | 4.15 | -2.83 | -2.54 | 0.23 | 0.19 | 2.58 | 1.99 | 3.77
CN(C)CCCNc1nccc(-c2c(-c3ccc(F)cc3)nn3cc(C(F)(F)F)ccc23)n1 | 2.79 | -1.31 | 7.22 | 1.29 | 4.81 | 0.82 | 4.17 | 1.56 | 1.39 | 3.05 | 4.26 | 3.65 | 4.37 | 1.43 | 2.27 | -3.07 | 1.13 | 0.82 | 0.61 | 0.55
CCc1cccc(CC)c1/C=C/c1cncc(C(=O)NC)c1 | 2.36 | 1.6 | 6.57 | 1.79 | 0.96 | 0.46 | 0.3 | 0.62 | 1.99 | 3.18 | 3.51 | 2.92 | 2.2 | 1.05 | 13.9 | 3.68 | 2.13 | 1.58 | 1.85 | 2.61
Cc1nnc(-c2ccc(C)c(-c3ccc(C(=O)NCc4ccc(Cl)cc4)cc3)c2)o1 | 3.56 | 1 | 4.79 | -2.13 | -2.87 | 1.17 | 2.51 | -1.49 | 0.04 | 2.6 | 3.22 | 2.75 | 2.68 | 0.34 | 0.46 | 1.36 | 2.22 | 1.43 | 1.86 | 2.85
